# Screening data as filed in PubChem.
# DAGLB inh: DAGLB lipase inhibitors, primary screen, biochemical, fluorescence, HTS; Diacylglycerol lipase-beta (Homo sapiens), Q8NCG7; HEK293T DAGLB membrane lysate, EnzChek fluorogenic substrate; inhibition, % at 5.17 µM; 340,000 compounds, 0.059% hits; AID 504411, 2011; in the data active = inhibition above about 34%;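 also: 0% = enzyme with vehicle and 100% = wells lacking enzyme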
# NadD block: inhibitors of S. aureus NadD, primary screen, biochemical, colorimetric, uHTS. Nicotinate-nucleotide adenylyltransferase NadD (Staphylococcus aureus N315). purified NadD enzyme, colorimetric absorbance read-out. inhibition, % at 20 µM. 360,000 compounds, 0.78% hits; in the data active = inhibition above about 26%
# MsrA act: bovine MsrA enzyme activators, primary screen, biochemical, absorbance, HTS; purified bovine MsrA, absorbance read-out; 360,000 compounds, 0.3% hits; Methionine sulfoxide reductase A (Bos taurus); AID 602163, 2012; activation, % at 10.6 µM; in the data active = activation above about 7.5%;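 also: 0% = vehicle and 100% = reference activator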
# rCAG RNA binder: binders of r(CAG) RNA repeats, primary screen, biochemical, fluorescence; 370,000 compounds, 1.3% hits; inhibition, % at 3 µM; r(CAG) RNA repeat, TO-PRO-1 dye displacement fluorescence;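 active = inhibition above the plate cutoff, the mean of all test compounds on that plate plus 3 SD, cut at about 35% in these data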;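 also: 0% = DMSO alone and 100% = 100 µM mitoxantrone as full dye displacement; higher means more dye released from RNA so lower well fluorescence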
# MsrA inh: bovine MsrA enzyme inhibitors, primary screen, biochemical, absorbance, HTS. Methionine sulfoxide reductase A (Bos taurus). purified bovine MsrA, absorbance read-out. inhibition, % at 15.5 µM. 360,000 compounds, 0.75% hits; in the data active = inhibition above about 4.5%;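 also: 0% = vehicle wells with enzyme and 100% = reference inhibitor wells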
# Pemphigus Ab inh: inhibitors of pemphigus antibody binding to DSG3, primary screen, biochemical, bead-based, flow cytometry, scFv-GFP; 310,000 compounds, 0.48% hits; binding (percent of control), % at 10 µM; DSG3-coupled beads, scFv-anti-DSG3-GFP binding; hits give low values;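 active = binding more than 3 SD below its plate's average and above zero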;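 also: hits lower antibody fragment binding to DSG3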
# Target sequence (P32926 whole entry, looked up, the tested form may be a part): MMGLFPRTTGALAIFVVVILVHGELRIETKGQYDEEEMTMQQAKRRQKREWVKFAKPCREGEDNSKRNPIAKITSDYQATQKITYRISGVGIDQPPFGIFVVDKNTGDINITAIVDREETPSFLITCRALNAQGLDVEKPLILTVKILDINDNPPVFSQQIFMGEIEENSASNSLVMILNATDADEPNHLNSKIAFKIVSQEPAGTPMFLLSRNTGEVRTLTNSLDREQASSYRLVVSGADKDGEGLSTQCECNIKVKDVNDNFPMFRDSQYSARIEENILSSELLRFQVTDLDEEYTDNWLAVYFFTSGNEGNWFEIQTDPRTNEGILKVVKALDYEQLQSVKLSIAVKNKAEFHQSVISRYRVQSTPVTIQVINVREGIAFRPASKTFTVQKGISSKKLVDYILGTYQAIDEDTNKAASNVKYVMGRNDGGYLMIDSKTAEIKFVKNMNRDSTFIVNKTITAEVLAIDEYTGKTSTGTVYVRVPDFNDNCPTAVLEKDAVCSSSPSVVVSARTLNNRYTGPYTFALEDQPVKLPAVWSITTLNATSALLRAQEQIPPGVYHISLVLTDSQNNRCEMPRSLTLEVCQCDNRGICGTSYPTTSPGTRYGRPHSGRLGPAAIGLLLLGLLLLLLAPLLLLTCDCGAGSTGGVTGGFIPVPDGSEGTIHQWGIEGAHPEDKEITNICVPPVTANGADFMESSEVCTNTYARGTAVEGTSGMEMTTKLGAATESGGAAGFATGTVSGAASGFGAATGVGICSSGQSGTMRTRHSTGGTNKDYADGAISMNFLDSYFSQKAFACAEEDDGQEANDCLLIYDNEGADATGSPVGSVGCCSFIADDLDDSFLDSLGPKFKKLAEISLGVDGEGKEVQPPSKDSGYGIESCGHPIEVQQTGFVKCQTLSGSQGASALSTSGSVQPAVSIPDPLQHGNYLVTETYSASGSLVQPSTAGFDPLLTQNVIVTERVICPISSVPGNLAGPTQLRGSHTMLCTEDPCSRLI
# NadD conf: inhibitors of S. aureus NadD, confirmation, biochemical, colorimetric, single concentration. shares compounds with NadD block. purified S. aureus NadD, colorimetric enzyme assay. inhibition, % at 20 µM. 2,000 compounds, 13% hits; in the data active = inhibition mostly above about 42%, no sharp cut-off; inactive = mostly below about 42%
# Active calls of the source: *; nt = no result shown; ! = not confirmed by another sample. Shown are actives, neighbours in structure and some others; about 3.2% of the full set was active somewhere.
SMILES,DAGLB inh,NadD block,MsrA act,rCAG RNA binder,MsrA inh,Pemphigus Ab inh,NadD conf
O=C(Cn1cc(COC(=O)c2c3ccccc3cc3ccccc23)nn1)c1ccc(O)cc1,nt,nt,nt,21,2,nt,nt
Cc1ccccc1C(=O)Nc1nnc(CC(=O)N/N=C/c2cn(Cc3ccccc3)c3ccccc23)s1,12,45*,-2,9,0,82,16
CCC(CO)Nc1cccc2c1S(=O)(=O)N(Cc1cn(Cc3cccc(C(F)(F)F)c3)nn1)Cc1ccccc1O2 (stereo not drawn),nt,nt,nt,8,nt,nt,nt
COCCn1c(C)cc(C2=NNC(=Nc3ccccc3F)SC2)c1C,3,38*,-1,15,0,nt,17
COc1ccccc1CNC(=O)c1cc(-c2cc(F)ccc2OC(C)C)n[nH]1,nt,-5,-2,3,-1,nt,nt
Cc1ccc(-c2cc(-c3ccc(C)o3)nc(N)c2C#N)cc1,8,58*,-9,17,0,100,62*
O=C(CSc1nnc(-c2ccccn2)n1Cc1ccco1)c1ccc(-c2ccccc2)cc1,7,50*,-15,13,1,97,9
Cc1cccc(S(=O)(=O)N2CCC[C@H]2C(=O)N2CCC[C@@H]2C(=O)NCc2ccccc2)c1,nt,nt,nt,-2,0,nt,nt
COc1ccc(-c2csc(/C(C#N)=C\c3ccc(O)c([N+](=O)[O-])c3)n2)cc1OC,12,27*,-1,8,-1,81,11
COc1cc(OC)cc(-c2c(-c3cccs3)c3cc(-c4ccc(OCc5ccccc5)cc4)ccc3n2C)c1,-3,46*,-5,3,-1,nt,-5
COc1cc2c(cc1OC)-c1cc(Nc3ccc(C)cc3)nc(=O)n1CC2,-4,8,-1,9,4,112,nt
c1ccc(-c2csc(Nc3ccc4c(c3)OCCO4)n2)cc1,-2,7,-4,8,1,109,nt
CC1(C)CC(=O)c2c(nc(SCC(=O)Nc3nsc(-c4ccccc4)n3)c(C#N)c2-c2ccccc2)C1,-4,39*,0,7,1,105,-2
O=C(NC(Cc1c[nH]c2ccccc12)C(=O)N/N=C/c1cccc2ccccc12)c1cccs1 (stereo not drawn),2,37*,-11,23,4,89,25
COc1cccc(/C=C2/Sc3ccc(C(=O)NCCN4CCCCCC4)cc3NC2=O)c1,2,42*,-1,19,0,137,-2
Cc1ccc(-c2nnc(SCC(=O)Nc3ccc(-c4nc5ccc(C)cc5s4)cc3)n2Cc2ccco2)cc1,nt,nt,nt,23,nt,nt,nt
N#Cc1cc(Sc2ccccn2)c([N+](=O)[O-])cc1C#N,2,4,-11,31,0,113,nt
CCOc1cc(/C=C(/C#N)c2nc3ccccc3[nH]2)ccc1Oc1ccc([N+](=O)[O-])cn1,1,54*,-3,9,-1,95,9
CCOc1ccc(C(=O)Nc2cccc(-c3cc4ccccc4oc3=O)c2)cc1[N+](=O)[O-],-7,36*,-10,7,2,93,-4
Oc1ccc(C[C@H]2CN([C@@H](Cc3cccc(O)c3)CN3CCC[C@@H]3CN3C(=S)NC[C@@H]3Cc3ccccc3)C(=S)N2CC2CCCCC2)cc1,nt,44*,-3,9,1,nt,33
COCCNC(=O)C1(C)CCCN(Cc2ccc(Cl)nc2)C1 (stereo not drawn),nt,-9,-2,nt,nt,nt,nt
CCCS(=O)(=O)NC(=O)C1(C)CCCN(C(=O)c2c(F)ccc(C)c2F)C1 (stereo not drawn),nt,4,-1,6,-1,nt,nt
Cc1ccc(Cc2c(-c3ccco3)nc3ccc(Br)cn23)cc1,nt,30*,-4,23,1,nt,18
Oc1ccc(C[C@H]2CN([C@@H](Cc3ccc(O)cc3)CN3CCC[C@@H]3CN3C(=S)NC[C@@H]3Cc3ccccc3)C(=S)N2CC2CCCCCC2)cc1,nt,47*,-4,11,0,nt,27
CCN1CCN(Cc2ccc(NC(=O)c3cc(NC(=O)c4cncc(-c5cccs5)c4)cc(OC)c3)cc2C(F)(F)F)CC1,0,34*,0,15,0,130,11
SMILES,DAGLB inh,NadD block,MsrA act,rCAG RNA binder,MsrA inh,Pemphigus Ab inh,NadD conf
Cc1ccc2nc(-c3ccc(NC(=O)COC(=O)c4ccco4)cc3)sc2c1,5,-2,-9,0,0,98,nt
O=C(O)c1cccc2c1C(=O)c1ccc(-c3ccc(F)cc3OCc3ccccc3)cc1S2(=O)=O,7,14,-10,nt,nt,98,nt
O=[N+]([O-])c1cc2c(cc1/C=N/Nc1nc(Nc3ccccc3)nc(N3CCCCC3)n1)OCO2,3,39*,-1,4,0,103,3
CC(=O)c1c(OC(=O)c2ccc(C)cc2)c2ccccc2n1C,-9,-11,-7,-1,0,121,nt
O=C1c2ccc(-c3ccc(Cl)c(C(F)(F)F)c3)cc2S(=O)(=O)c2cccc(C(=O)N3CCN(c4ncc(Br)cn4)CC3)c21,-1,52*,-3,11,1,91,1
C[C@H]1Cn2cnc(C(=O)NCc3ccc(CNC(=O)OC(C)(C)C)cc3)c2C(=O)N1,2,3,-3,-1,-1,nt,nt
CC(=O)c1ccc2c(c1)C1C=CCC1C(c1cc3c(cc1Br)OCO3)N2 (stereo not drawn),0,20,-7,5,1,101,nt
Nc1nonc1-n1nnc(C(=O)N/N=C/c2cccnc2)c1CSC1=NCCS1,-2,-6,-3,2,0,107,nt
Cc1ccc(Cn2c(CCNc3nc(-c4ccc(Cl)c([N+](=O)[O-])c4)cs3)nc3cc(Cl)c(Cl)cc32)cc1,-3,48*,-1,12,1,100,2
CC[C@H](CCCc1ccc(OC)cc1)CCC(=O)N1CCOCC1,nt,nt,nt,0,nt,nt,nt
CC(C)(C)C(=O)OC12CCCN(C1)/C(=C/c1ccncc1)C2 (stereo not drawn),nt,nt,nt,-1,nt,nt,nt
COc1ccc(S[C@]2(C(=O)N3CCN(c4ncccn4)CC3)CC(=O)N[C@@H]2c2ccc(OC)cc2)cc1,nt,nt,nt,6,nt,nt,nt
O=C(O)c1cccc(N/N=C/c2ccc(-c3ccccc3)cc2)c1,2,4,-13,33,0,105,nt
N/C(=N\N=C\c1ccco1)SC1CC(=O)N(c2ccc(C(=O)O)cc2)C1=O (stereo not drawn),-1,-6,-10,2,4,103,nt
